Test results as given in PubChem BioAssay (Tox21).
Records with an inconclusive call do not appear. Activity calls are given as the source filed them. Unless noted, calls come from the whole dose curve; as a rule, active = well fitted curve in the direction sought with a large enough effect in the repeat runs; inconclusive = weak or mixed curves; inactive = no such curve, though single readings can be large; an effect the other way counts as inactive or inconclusive.

Experiments:
[1] = qHTS assay to identify small molecule antagonists of the estrogen related receptor (ERR) signaling pathway - cell viability counter screen (AID 1224818);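 note: series mostly up to about 46 µM; viability measured after 17.5 h of compound exposure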
In short: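 ERR reporter cells plated 6 h at 37 C/5% CO2, then compounds in DMSO pin-transferred and incubated 17.5 h at 37 C. Viability read as CellTiter-Fluor fluorescence after 30 min at 37 C.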

[2] = qHTS assay to identify small molecule antagonists of the estrogen related receptor (ERR) signaling pathway (AID 1224819;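 note: luminescence from an ERR-driven luciferase reporter measured with One-Glo reagent; series mostly up to about 46 µM; nearly all actives have a fitted effect of over 50% in size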)
In short: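 ERR reporter cells were plated at 2,000 cells/well and left 6 h at 37 C/5% CO2 before pin-tool transfer of compounds in DMSO. After 18 h at 37 C, One-Glo was added and luminescence was read 30 min later at room temperature.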

[3] = qHTS assay to identify small molecule antagonists of the estrogen related receptor signaling pathway with the pleiotropic PPARgamma coactivator (PGC) cell viability counter screen (AID 1224822; note: series mostly up to about 46 µM)
In short: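 PGC/ERR cells were seeded at 2,000 cells/well, rested 6 h at 37 C/5% CO2, then given compounds in DMSO by pin tool and incubated 17.5 h at 37 C. Viability came from CellTiter-Fluor fluorescence after 30 min.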

[4] = qHTS assay to identify small molecule agonists of the estrogen related receptor signaling pathway with the pleiotropic PPARgamma coactivator (PGC) (AID 1224823)
In short: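 Cell-based luciferase assay in the NTP-supplied PGC/ERR line, 2,000 cells/well; 18 h compound exposure at 37 C, luminescence after One-Glo.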

[5] = tested on: estrogen-related receptor alpha (ERRalpha) with PGC-1alpha coactivator, human; experiment: qHTS assay to identify small molecule antagonists of the estrogen related receptor signaling pathway with the pleiotropic PPARgamma coactivator (PGC) (AID 1224821; calls by dose curve;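 note: series mostly up to about 46 µM; lower luminescence signal means antagonism of PGC/ERR signalling; nearly all actives have a fitted effect of over 50% in size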)
In short: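 Quantitative HTS for antagonism: PGC/ERR cells received compounds after 6 h attachment and were incubated 18 h at 37 C, with luminescence (One-Glo) as the endpoint.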

[6] = qHTS assay to identify small molecule agonists of the estrogen related receptor (ERR) signaling pathway (AID 1224820)
In short: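 Quantitative HTS of the LOPAC library used NTP ERR reporter cells treated 18 h at 37 C. Signal is luminescence after One-Glo addition and a 30 min room-temperature incubation.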

Measured: Potency

CCN1C[C@@]2(COC)C3[C@@H](OC)C4[C@H]1C3([C@@H]1C[C@@]3(O)[C@H](OC(=O)c5ccccc5)[C@@H]1[C@]4(OC(C)=O)[C@@H](O)[C@@H]3OC)[C@H](OC)C[C@H]2O
inactive: [1] | [2] | [3] | [4]

CN1CC[C@@]2(C)c3cc(OC(=O)Nc4ccccc4)ccc3N(C)[C@@H]12
inactive: [1] | [2] | [5] | [4]

CCN(CC)c1ncnc2c1ncn2[C@@H]1O[C@H](COP(=O)(O)OP(=O)(O)C(Br)(Br)P(=O)(O)O)[C@@H](O)[C@H]1O
inactive: [1] | [2] | [3] | [4]

NCC(CP(=O)(O)O)c1ccc(Cl)cc1 (stereo unspecified)
inactive: [1] | [2] | [6] | [4]
